Assay outcomes from PubChem BioAssay.
Methyltransferases = Primary Screen for Target Class Profiling of Small Molecule Inhibitors of Methyltransferases; purified enzyme, MTase-Glo SAH luminescence; active compounds read low; 25,000 tested, 3.9% active; calls only at 40 µM; call rule not given here
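Each enzyme was reacted with SAM and its substrate, with compounds tested once at 40 uM; SAH formed was read by MTase-Glo luminescence.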
Active calls of the source: *. The entries come from a sample that favours hits as a whole. % is set by controls: 0 for no effect and ±100 for the full control effect.

CC(C)NC(=O)c1ccc2c(=O)n(C(C)C)c3nn(Cc4ccccc4)c(=O)n3c2c1 was read as Methyltransferases inactive.
For CC(C)CCn1c(=O)c2ccc(C(=O)NC3CCCC3)cc2n2c(=O)n(CC(N)=O)nc12 the results were Methyltransferases inactive.
Screening COC(=O)c1ncn2c1C(=O)N(c1ccc(F)cc1)C(C)(C(=O)NC1CCCC1)C2 (stereo not drawn) returned Methyltransferases inactive.
Screening CCCn1c(=O)c2ccc(C(=O)NCC(C)C)cc2n2c(=O)n(CC(=O)Nc3cccc(CC)c3)nc12 returned Methyltransferases inactive.
Screening COc1ccc(CN2C(=O)c3cc(-c4ccccc4)nn3CC2(C)C(=O)NCc2ccccc2)cc1OC (stereo not drawn) returned Methyltransferases inactive.
CC1CCCCC1NC(=O)C1(C)Cn2c(cc3sccc32)C(=O)N1Cc1ccc(F)cc1 (stereo not drawn) was read as Methyltransferases inactive.
`Cc1cccc(CSc2nnc3n(CC(C)C)c(=O)c4cc(F)ccc4n23)c1` gave Methyltransferases inactive.
`CCCn1c(=O)c2ccc(Cl)cc2n2c(=O)n(CC(=O)NCc3ccc(C)cc3)nc12` gave Methyltransferases inactive.
Screening N#Cc1ccc(-c2cnc3[nH]cc(NC(=O)c4cccnc4)c3c2)cc1 returned Methyltransferases active.
Cc1ccc(NS(=O)(=O)c2cc3c(cc2Cl)n(C)c(=O)n3C)cc1F was read as Methyltransferases inactive.
Screening C[C@H]1c2cccc(O)c2C(O)=C2C(=O)[C@]3(O)C(O)=C(C(N)=O)C(=O)[C@@H](N(C)C)[C@@H]3[C@@H](O)[C@@H]21 returned Methyltransferases active.
For COc1cc(/C=C/C(=O)OC[C@H]2O[C@@](CO)(O[C@H]3O[C@H](CO)[C@@H](O)[C@H](O)[C@H]3O)[C@@H](OC(=O)/C=C/c3ccc(O)c(OC)c3)[C@@H]2O)ccc1O the results were Methyltransferases active.
`CC(C)(C)Sc1c(CC(C)(C)C(=O)O)n(Cc2ccc(Cl)cc2)c2ccc(OCc3ccc4ccccc4n3)cc12` gave Methyltransferases active.
O=C(NC1CCCC1)C1c2cccn2CC(=O)N1c1cccc(Cl)c1 (stereo not drawn) was read as Methyltransferases inactive.
For Cc1noc2c(-c3cnn(C)c3)cc(-c3cccnc3)nc12 the results were Methyltransferases inactive.
For CCCS(=O)(=O)Nc1ccc(F)c(C(=O)c2c[nH]c3ncc(-c4ccc(Cl)cc4)cc23)c1F the results were Methyltransferases active.
Screening CC(C)Cn1c(=O)c2ccccc2n2c(=O)n(CC(=O)Nc3cccc(F)c3)nc12 returned Methyltransferases inactive.
NC1(c2ccc(-c3nc4ccn5c(=O)[nH]nc5c4cc3-c3ccccc3)cc2)CCC1 was read as Methyltransferases active.
`O=c1ccc2ccc(O)c(O)c2o1` gave Methyltransferases inactive.
`Cc1nc(Nc2n[nH]c3c2CN(C(=O)N[C@H](CN(C)C)c2ccccc2)C3(C)C)c2sccc2n1` gave Methyltransferases active.
Screening C=Cc1ccc(Cn2nc3n(Cc4ccccc4)c(=O)c4ccc(C(=O)NC5CCCC5)cc4n3c2=O)cc1 returned Methyltransferases inactive.
Screening COC(=O)c1ncn2c1C(=O)N(Cc1cccc(OC)c1OC)C(C)(C(=O)NC1CCCC1)C2 (stereo not drawn) returned Methyltransferases inactive.
Screening CNc1nc(Nc2ccc(C(=O)N3CCOCC3)cc2OC)nc2[nH]cc(Cl)c12 returned Methyltransferases inactive.
For O=C(CCc1nnc2n(CCc3ccccc3)c(=O)c3ccccc3n12)NCCCN1CCCC1=O the results were Methyltransferases inactive.
`CCN1C(=O)c2cc(-c3ccc(OC)cc3)nn2CC1(C)C(=O)NCc1ccccc1OC` (stereo not drawn) gave Methyltransferases inactive.
Screening CC(C)CCn1c(=O)c2ccc(C(=O)NCC(C)C)cc2n2c(=O)n(CC(=O)NC(C)(C)C)nc12 returned Methyltransferases inactive.
For CC1=C(C(=O)OC2OC(COC3OC(CO)C(O)C(O)C3O)C(O)C(O)C2O)C(C)(C)CCC1 (stereo not drawn) the results were Methyltransferases inactive.
Screening CCOC(=O)c1cc2n(n1)CC(C)(C(=O)NCc1ccccc1OC)N(c1ccc(C)c(C)c1)C2=O (stereo not drawn) returned Methyltransferases inactive.
Screening C=C(C(=O)O)C1CC(OC(=O)CC(C)CC)C2(C)CCCC(=C)C2C1 (stereo not drawn) returned Methyltransferases inactive.
For Cc1noc(C)c1-c1cnc(Nc2ccc(F)c(Cl)c2)c2c1CCO2 the results were Methyltransferases inactive.
Screening CC1(C(=O)NC2CCCCC2)Cn2c(cc3occc32)C(=O)N1CCN1CCOCC1 (stereo not drawn) returned Methyltransferases inactive.
Screening CCOC(=O)c1cc2n(n1)CC(C)(C(=O)NC1CCCCC1)N(Cc1ccc3c(c1)OCO3)C2=O (stereo not drawn) returned Methyltransferases inactive.
`O=S(=O)(NCCn1c(-c2ccc(F)cc2)nc2ccccc21)c1cc(F)ccc1F` gave Methyltransferases inactive.
NCC(O)(CS(=O)(=O)O)c1ccc(Cl)cc1 (stereo not drawn) was read as Methyltransferases inactive.
Screening CCOCCCN1C(=O)c2c(NC(C)=O)c3cc(F)ccc3n2CC1(C)C(=O)NCCC(C)C (stereo not drawn) returned Methyltransferases inactive.
Screening COc1cccc(CNC(=O)c2ncn3c2C(=O)N(C2CC2)C(C)(C(=O)NCc2ccc(F)cc2)C3)c1 (stereo not drawn) returned Methyltransferases inactive.
For Cc1ccc(C)c(S(=O)(=O)c2nnn3c2nc(NCCc2c[nH]c4ccccc24)c2ccccc23)c1 the results were Methyltransferases inactive.
`COc1ccc(-c2cc3n(n2)CC(C)(C(=O)NCc2ccccc2)N(CCc2cccs2)C3=O)cc1` (stereo not drawn) gave Methyltransferases inactive.
Screening CC(C)CCn1c(=O)c2ccc(C(=O)NC3CCCCC3)cc2n2c(=O)n(Cc3ccc(F)cc3)nc12 returned Methyltransferases inactive.
For CSc1cccc(N2C(=O)CSc3c(c4ccccc4n3C)C2C(=O)NCc2ccccc2)c1 (stereo not drawn) the results were Methyltransferases inactive.
`C=C(C)[C@H]1C[C@@H](O)C(=C)CC[C@@H](O)C(=C)[C@@H](O)C1` gave Methyltransferases active.
COC(=O)c1cc2n(n1)CC(C)(C(=O)NC1CCCCCC1)N(c1ccc(C)c(C)c1)C2=O (stereo not drawn) was read as Methyltransferases inactive.
For CCn1nnc2c(N3CCOCC3)nc(-c3ccc(NC(=O)Nc4ccc(C(=O)N5CCN(C)CC5)cc4)cc3)nc21 the results were Methyltransferases active.
Screening CC1(C(=O)NC2CCCCCCC2)Cn2c(cc3occc32)C(=O)N1Cc1cccs1 (stereo not drawn) returned Methyltransferases inactive.
Screening COc1ccc(OC)c2c1cc1n2CC(C)(C(=O)NC2CCCCC2)N(Cc2ccccc2)C1=O (stereo not drawn) returned Methyltransferases inactive.
`O=c1cc(N2CCOCC2)oc2c(NCC3CCOCC3)nccc12` gave Methyltransferases inactive.
For Cc1ccc(N2C(=O)c3cc(C(C)(C)C)nn3CC2(C)C(=O)NCc2ccccc2)cc1C (stereo not drawn) the results were Methyltransferases inactive.
